Compound activity as filed in PubChem.
This is a sample that favours compounds with a hit; in the whole collection about 4.1% have one here.
EBV LMP1 NFkB – reduces LMP1-driven NF-kappaB luciferase signal. LMP1-induced NF-kappaB luciferase reporter cells, luminescence. inhibition, % at 12.5 µM. 0.69% of 350,000 active; in the data active = inhibition above about 41%
Peg3 prom inh-1 – inhibitors of Peg3 promoter; inhibition, % at 20 µM; HeLa PEG-Prom luciferase reporter, luminescence, overnight; 1.7% of 360,000 active;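 active = inhibition of at least 50% at 20 µM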
TRPM1 prom inh – reduces MITF-dependent TRPM1 promoter luciferase signal | SK-MEL-5 TRPM1 promoter luciferase, 24 h | inhibition, % at 12.5 µM | 0.83% of 330,000 active;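 active = mean inhibition across replicates of 60% or more, whatever share of single replicates reaches that level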
TWEAK Fn14 block – blocks TWEAK-Fn14 interaction in a reporter cell assay; TWEAK-stimulated Fn14 reporter cells, luciferase luminescence, 8 h; inhibition, % at 10 µM; 2% of 360,000 active; AID 1159606; in the data active = inhibition above about 50%
Shn3 inh set2 – inhibitors of Schnurri-3 3'UTR reporter in osteoblasts | Clone20 osteoblast Shn3 3'UTR firefly luciferase, 24 h | inhibition, % at 12.5 µM | 0.52% of 360,000 active;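 active = mean inhibition of at least 75% with every replicate also reaching 75%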
TROY signal inh – TROY signaling inhibition | 0.98% of 360,000 active | Q293 LMP1-TROYcd NF-kB luciferase reporter, 4 h | inhibition, % at 10 µM;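 active = compounds whose plate-normalised and pattern-corrected inhibition of the luciferase reporter signal at the single screening dose is 50% or more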
Peg3 prom inh-2 – confirmation of Peg3 promoter inhibitors; shares compounds with Peg3 prom inh-1; HeLa PEG-Prom luciferase reporter, luminescence, overnight; inhibition, % at 20 µM; 84% of 1,300 active;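 active = at 20 µM dose, 40% or more inhibition averaged across four replicates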
Each line names hits and unclear results; the compound was inactive in the other large screens (follow-up assays come after a bar, where shown).

Cc1cc(C)c(C)c(S(=O)(=O)N2CCN(C(=O)c3cc(=O)[nH]c4ccccc34)CC2)c1C	Peg3 prom inh-1 59, TWEAK Fn14 block 54 | Peg3 prom inh-2 58
COc1ccccc1OCCNC(=O)C1CC(=O)N(Cc2ccccc2)C1 (configuration not stated)	none
Cc1noc(-c2ccc(Cl)cc2)c1C(=O)O/N=C(\N)c1ccc(C(C)(C)C)cc1	Peg3 prom inh-1 112 | Peg3 prom inh-2 98
Cc1ccc(NC(=O)c2ccc3c(c2)CCN3S(C)(=O)=O)cc1C	none
COC1C(C)=C(C)C(=O)N1Cc1ccc(F)cc1 (configuration not stated)	none
O=C(CS(=O)(=O)c1c[nH]c2ccccc12)N1CCCCCC1	none
COc1ccccc1CNc1ncc(-c2ccc(F)cc2)n1C	none
CC(C)C1CC(CCNCc2ccc3c(c2)OCO3)(c2ccccc2)CCO1 (configuration not stated)	none
CCOC(=O)C(C)CC(C)C(=O)N1CCOCCOCCN(C(=O)C(C)CC(C)C(=O)OCC)CCOCC1 (configuration not stated)	none
Cc1ccc(C(=O)Nc2ccc3c(c2)OCCO3)c(C)c1	EBV LMP1 NFkB 58, Peg3 prom inh-1 68, TRPM1 prom inh 66, TWEAK Fn14 block 85, TROY signal inh 59 | Peg3 prom inh-2 inactive
Cc1ccc(NC(=S)N2CCC(C(N)=O)(N3CCCCC3)CC2)c(C)c1	none
CCCNC(=O)c1ccc(N2CCC3(CC2)CC(c2cccc(Br)c2)=NO3)c(NC(=O)c2cccc(C)c2)c1	none
CCCNC(=O)COC(=O)c1ccccc1C(=O)c1ccc(Cl)c([N+](=O)[O-])c1	EBV LMP1 NFkB 48, Peg3 prom inh-1 106, TRPM1 prom inh 87, TWEAK Fn14 block 99, TROY signal inh 67 | Peg3 prom inh-2 99
Cc1cccc(/C=C2/Sc3ccc(C(=O)NCCN4CCCC4)cc3NC2=O)c1	Peg3 prom inh-1 94, TRPM1 prom inh 89 | Peg3 prom inh-2 100
CN(C)c1ccc(/C=N\NC(=O)c2cccc3cc[nH]c23)cc1	none
Cc1ccc(-c2cc(NC(=O)CCl)n(-c3ccccc3)n2)cc1	none (no result: Shn3 inh set2)
Cc1nc2ccccc2c2oc(C(=O)N3CC(C)CC(C)C3)cc12 (configuration not stated)	none
COc1ccc(C(=O)Nc2sc3c(c2C#N)CCN(C(C)=O)C3)cc1	none
COc1ccc(-c2nc3c(c(SCC(=O)N4CCOCC4)n2)Cc2c(CO)cnc(C)c2O3)cc1	Peg3 prom inh-1 54 | Peg3 prom inh-2 40
O=C1c2ccccc2C(Nc2ccc3c(c2)OCCO3)N1c1ccc(Cl)cn1 (configuration not stated)	none
Cc1cc(C(C)(C)C)cc(C)c1S(=O)(=O)N1CCN(C(=O)c2cc([N+](=O)[O-])c[nH]c2=O)CC1	none
CCCNC(=O)COc1ccc2c(=O)c(Oc3ccccc3F)coc2c1	none
Cn1c(/C(C#N)=C/c2cccc(O)c2)nc2ccccc21	none
CN(C)C(=O)c1ccc(-n2cnc3ccccc3c2=O)cc1	none
CN(C)c1ccc(C=c2c3ccccc3n3c2cc(-c2ccccc2)[n+]3C)cc1	Peg3 prom inh-1 104, TRPM1 prom inh 95, TWEAK Fn14 block 97, Shn3 inh set2 inconclusive, TROY signal inh 53 | Peg3 prom inh-2 98
COc1cccc(C(c2nnnn2CCc2ccccc2)N2CCN(c3ccccc3)CC2)c1OC (configuration not stated)	Peg3 prom inh-1 51 | Peg3 prom inh-2 inactive
CC1C(=O)N(Cc2ccccc2F)c2ccccc2N1C(=O)c1c(F)cccc1F (configuration not stated)	none
O=C(CCl)Nc1cccc(-c2cnc3ccccc3n2)c1	Peg3 prom inh-1 79, TRPM1 prom inh 73, TWEAK Fn14 block 85 | Peg3 prom inh-2 92
CN(C)c1ccc(N=Nc2ccc(C(=O)O)cc2)cc1	Peg3 prom inh-1 65, TRPM1 prom inh 66, TWEAK Fn14 block 98 | Peg3 prom inh-2 inactive
COC(=O)c1ccc(CNC(=O)Cn2cnc3c(NCc4ccccc4)ncnc32)cc1	Peg3 prom inh-1 63 | Peg3 prom inh-2 47
O=c1cc2oc3cc(O)c(O)cc3c(-c3ccccc3[N+](=O)[O-])c-2cc1O	Peg3 prom inh-1 60 | Peg3 prom inh-2 75
CCOC(=O)c1c(NC(=O)CSc2ncccn2)sc2c1CC(C)(C)NC2(C)C	none
Nc1c(N2CCCCC2)c2ccccc2oc1=O	none
Cc1c(/C(O)=C2/C(=O)C(=O)N(Cc3cccnc3)C2c2ccccn2)cnn1-c1ccccc1 (configuration not stated)	Peg3 prom inh-1 66, TWEAK Fn14 block 101, TROY signal inh 91 | Peg3 prom inh-2 59
CCc1ccc2c(c1)C(=O)c1ccccc1C2=O	none
O=C(NCc1ccc(Cl)cc1Cl)C1CCN(S(=O)(=O)c2ccc3c(c2)OCCCO3)CC1	none
O=C(C[C@H]1C[C@H](C(=O)N2CCOCC2)[C@@]2(CCC3CCCC3)c3[nH]c4ccc(Cl)cc4c3CCN2C1=O)NCCN1CCOCC1	Peg3 prom inh-1 50 | Peg3 prom inh-2 inactive
COc1ccc(C(=O)NCc2nnc(SCC(=O)N3CCCC3)o2)cc1	none
COc1ccc(N(Cc2cc3ccccc3[nH]c2=O)S(=O)(=O)c2ccc(OC)cc2)cc1	none
CC(=O)CCc1ccc(Oc2nc(-c3cccnc3)nc3ccccc23)cc1	Peg3 prom inh-1 66 | Peg3 prom inh-2 inactive
O=C(N/N=C(\c1ccccc1)c1ccccn1)c1cccc([N+](=O)[O-])c1	Peg3 prom inh-1 51, TRPM1 prom inh 83, Shn3 inh set2 92 | Peg3 prom inh-2 62
Cc1sc2ncn(CC(=O)N3CCC(C(N)=O)CC3)c(=O)c2c1S(=O)(=O)N1CC(C)CC(C)C1 (configuration not stated)	none
CCOc1cc(/C=C\[N+](=O)[O-])ccc1OCC(=O)Nc1ccccc1C	Peg3 prom inh-1 115, TRPM1 prom inh 91, Shn3 inh set2 95 | Peg3 prom inh-2 91
Cc1ccc(-c2cn3nc(C)c(C)nc3n2)cc1	EBV LMP1 NFkB 63, Peg3 prom inh-1 60, TRPM1 prom inh 64 | Peg3 prom inh-2 46
CS(=O)(=O)c1ccc(C(=O)NCCN2C(=O)S/C(=C\c3cccnc3)C2=O)cc1[N+](=O)[O-]	Peg3 prom inh-1 99, TRPM1 prom inh 69, TWEAK Fn14 block 83 | Peg3 prom inh-2 54
OCCNc1c2ccccc2nc2ccccc12	Peg3 prom inh-1 98, TRPM1 prom inh 88 | Peg3 prom inh-2 95
Cc1nc(NC(=O)/C=C/c2ccccc2)sc1C(=O)Nc1ccc(Cl)cc1	Peg3 prom inh-1 53 | Peg3 prom inh-2 inactive
